Source: PubChem BioAssay (NCI)
Values joined by “and” are separate entries in the source; they are usually repeats but may differ in a detail not shown here. Equal entries are not always repeated. Compounds without any hit were thinned out: in the full panel of roughly 83,000, 20% have a hit.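 Percent growth is the endpoint: 0 to 100 indicates growth inhibition (40 means 60% inhibition), 0 means no net growth, and negative values indicate cell death.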 Active and inactive are the calls of the source. Rule for the calls: active = growth percent below 10; inactive = the rest.

What was measured:
Assay in all cases: NCI-60 one-dose screen, 48 h (100 = growth as untreated, 0 = no growth, -100 = all killed)
Details in all cases: 10 µM unless noted
SR leukemia = system: SR leukemia
RPMI-8226 leukemia = system: RPMI-8226 leukemia
OVCAR-8 ovarian = system: OVCAR-8 ovarian
OVCAR-5 ovarian = system: OVCAR-5 ovarian
OVCAR-4 ovarian = system: OVCAR-4 ovarian
SK-OV-3 ovarian = system: SK-OV-3 ovarian
OVCAR-3 ovarian = system: OVCAR-3 ovarian
HS 578T breast = system: HS 578T breast
NCI/ADR-RES ovarian = system: NCI/ADR-RES ovarian
T-47D breast = system: T-47D breast
BT-549 breast = system: BT-549 breast
MDA-MB-435 melanoma = system: MDA-MB-435 melanoma
SW-620 colon = system: SW-620 colon
HCT-116 colon = system: HCT-116 colon
HCC-2998 colon = system: HCC-2998 colon
KM12 colon = system: KM12 colon
MCF7 breast = system: MCF7 breast
IGROV1 ovarian = system: IGROV1 ovarian

Measured: growth

CCCCCCCCCCCCCCCCC(=O)O
inactive: SR leukemia 94.3% | RPMI-8226 leukemia 99.4% | OVCAR-8 ovarian 103% | OVCAR-5 ovarian 117% | OVCAR-4 ovarian 106% | SK-OV-3 ovarian 116% | OVCAR-3 ovarian 115% | HS 578T breast 100% | NCI/ADR-RES ovarian 100% | T-47D breast 104% | BT-549 breast 112% | MDA-MB-435 melanoma 109% | SW-620 colon 105% | HCT-116 colon 101% | HCC-2998 colon 96.8% | KM12 colon 105%

CC(C)(C)C1CCC(=NO)CC1 (configuration not stated)
inactive: SR leukemia 116% | RPMI-8226 leukemia 92.5% | OVCAR-8 ovarian 91.9% | OVCAR-5 ovarian 90.3% | OVCAR-4 ovarian 97.3% | SK-OV-3 ovarian 101% | OVCAR-3 ovarian 104% | HS 578T breast 102% | NCI/ADR-RES ovarian 103% | T-47D breast 96.6% | BT-549 breast 115% | MDA-MB-435 melanoma 99.8% | SW-620 colon 106% | MCF7 breast 83.9% | HCT-116 colon 96.8% | HCC-2998 colon 107% | KM12 colon 103%

Nc1[nH][nH]c(=O)c1N=Nc1ccccc1
inactive: SR leukemia 125% and 98.6% | RPMI-8226 leukemia 110% | OVCAR-8 ovarian 102% and 108% | OVCAR-5 ovarian 101% and 109% | OVCAR-4 ovarian 99.6% | SK-OV-3 ovarian 101% and 107% | OVCAR-3 ovarian 106% and 111% | HS 578T breast 107% and 130% | NCI/ADR-RES ovarian 106% and 105% | BT-549 breast 101% and 133% | MDA-MB-435 melanoma 103% and 99.7% | SW-620 colon 97.5% and 114% | MCF7 breast 92.9% and 94.5% | HCT-116 colon 104% and 102% | HCC-2998 colon 97.9% and 104% | KM12 colon 105% and 106%

COC(=O)c1ccccc1Cl
inactive: SR leukemia 96.4% | RPMI-8226 leukemia 113% | OVCAR-8 ovarian 102% | OVCAR-5 ovarian 106% | OVCAR-4 ovarian 103% | SK-OV-3 ovarian 105% | OVCAR-3 ovarian 105% | HS 578T breast 108% | NCI/ADR-RES ovarian 109% | BT-549 breast 98.4% | MDA-MB-435 melanoma 103% | SW-620 colon 103% | MCF7 breast 99.6% | HCT-116 colon 100% | HCC-2998 colon 105% | KM12 colon 101%

CCCC(=O)Oc1ccc(CC)cc1
inactive: SR leukemia 90.5% | RPMI-8226 leukemia 108% | OVCAR-8 ovarian 98.1% | OVCAR-5 ovarian 102% | OVCAR-4 ovarian 97.3% | SK-OV-3 ovarian 103% | OVCAR-3 ovarian 115% | HS 578T breast 113% | NCI/ADR-RES ovarian 105% | T-47D breast 90.9% | BT-549 breast 107% | MDA-MB-435 melanoma 107% | SW-620 colon 111% | MCF7 breast 92.4% | HCT-116 colon 101% | HCC-2998 colon 102% | KM12 colon 102%

C(=N\OCCc1ccccc1)/c1ccccn1
inactive: SR leukemia 96.5% and 84.3% | RPMI-8226 leukemia 117% and 98.3% | OVCAR-8 ovarian 108% and 103% | OVCAR-5 ovarian 101% and 102% | OVCAR-4 ovarian 114% and 113% | SK-OV-3 ovarian 123% | OVCAR-3 ovarian 105% and 104% | HS 578T breast 117% and 105% | NCI/ADR-RES ovarian 117% and 104% | T-47D breast 114% | BT-549 breast 138% and 102% | MDA-MB-435 melanoma 109% and 106% | SW-620 colon 110% and 111% | MCF7 breast 92.9% and 105% | HCT-116 colon 112% and 102% | HCC-2998 colon 105% and 104% | KM12 colon 113% and 107%

Cc1cc(NC(=O)NC(=O)c2ccccc2N(C)C)ccc1Oc1ncc(Br)cn1
active: MDA-MB-435 melanoma -27.4% and 6.67%
inactive: SR leukemia 11.9% and 22.4% | OVCAR-8 ovarian 51.9% | OVCAR-5 ovarian 34.1% and 78.5% | OVCAR-4 ovarian 15.8% and 48.7% | SK-OV-3 ovarian 45% and 59.9% | HS 578T breast 23.8% and 40% | BT-549 breast 17.5% and 39.1% | SW-620 colon 28.4% and 33.9% | MCF7 breast 16.5% and 16.9% | HCT-116 colon 17% and 21.8% | KM12 colon 15.3% and 32.1%
0.0582% (active) and 16.2% (inactive): OVCAR-3 ovarian
5.74% (active) and 23.3% (inactive): NCI/ADR-RES ovarian
-9.68% (active) and 20.4% (inactive): RPMI-8226 leukemia
-12% (active) and 54.7% (inactive): IGROV1 ovarian
1.35% (active) and 50.4% (inactive): HCC-2998 colon

O=S(=O)(O)c1ccc2cc(O)ccc2c1
inactive: SR leukemia 101% | RPMI-8226 leukemia 106% | OVCAR-8 ovarian 102% | OVCAR-5 ovarian 107% | OVCAR-4 ovarian 112% | SK-OV-3 ovarian 104% | IGROV1 ovarian 109% | OVCAR-3 ovarian 112% | HS 578T breast 104% | NCI/ADR-RES ovarian 105% | BT-549 breast 105% | MDA-MB-435 melanoma 107% | SW-620 colon 99.9% | HCT-116 colon 108% | HCC-2998 colon 109% | KM12 colon 110%

CC(=O)Oc1ccc(C(c2ccc(OC(C)=O)cc2)c2ccccn2)cc1
inactive: SR leukemia 95.1% and 98% | RPMI-8226 leukemia 82.9% and 104% | OVCAR-8 ovarian 48.7% | OVCAR-5 ovarian 109% and 27% | SK-OV-3 ovarian 119% | IGROV1 ovarian 69% and 79.3% | OVCAR-3 ovarian 61.3% and 71% | HS 578T breast 31.2% | NCI/ADR-RES ovarian 49.9% and 34.3% | MDA-MB-435 melanoma 110% and 103% | SW-620 colon 104% and 83.9% | MCF7 breast 20.6% and 34.8% | HCT-116 colon 88.6% and 96% | HCC-2998 colon 70.5% | KM12 colon 80% and 85%
active: OVCAR-4 ovarian -9.93% and -15.5% | BT-549 breast -16.4%

CC1CCC(=O)N1c1ccc(N)cc1 (configuration not stated)
inactive: SR leukemia 93.8% | RPMI-8226 leukemia 103% | OVCAR-8 ovarian 100% | OVCAR-5 ovarian 99.9% | OVCAR-4 ovarian 107% | SK-OV-3 ovarian 99.3% | IGROV1 ovarian 101% | OVCAR-3 ovarian 108% | HS 578T breast 108% | NCI/ADR-RES ovarian 106% | BT-549 breast 99.9% | MDA-MB-435 melanoma 109% | SW-620 colon 114% | MCF7 breast 97.6% | HCT-116 colon 101% | HCC-2998 colon 98.8% | KM12 colon 102%

CN(C)c1ccc(C(=N)c2ccc(N(C)C)cc2)cc1
9.98% (active) and 17.7% (inactive): SW-620 colon
inactive: SR leukemia 19.9% and 10.4% | RPMI-8226 leukemia 30.6% and 25.1% | OVCAR-8 ovarian 31.5% and 31.2% | OVCAR-5 ovarian 68.1% and 65.4% | OVCAR-4 ovarian 57.8% and 34.9% | SK-OV-3 ovarian 31.1% and 31.6% | HS 578T breast 16% and 40.5% | BT-549 breast 70.1% and 40.6% | HCT-116 colon 18.5% and 11.9% | HCC-2998 colon 52.4% and 48% | KM12 colon 14.4% and 18.7%
10.1% (inactive) and 2.28% (active): MCF7 breast
active: OVCAR-3 ovarian -9.34% and 2.49% | NCI/ADR-RES ovarian 0.0366% and 2.94% | MDA-MB-435 melanoma -7.96% and -36.7%
